Experimental data published in the supplement of paper PMC8728848.
The sample as a whole holds a higher share of the strongest signals than the screen did.

Tests used:
Assay in all cases: glycan array binding signal (z-score within array); higher = stronger binding
Settings in all cases: glycan notation: IUPAC condensed, linker removed
Fuc(a1-2)Gal(b1-3)GalNAc = biological target: Fuc(a1-2)Gal(b1-3)GalNAc
Summary of the method: (§1)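 Glycan array binding is given as a within-array Z-score, which can be read as non-binding when negative. The arrays, 3228 of them, came from the Consortium for Functional Glycomics database and were retained only where the protein sequence was available. Z-scores were averaged across arrays of the same protein sequence at different concentrations or buffers and across linkers.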

[1] = biological target: Fuc(a1-2)Gal(b1-3)GalNAc(a1-3)[Fuc(a1-2)]Gal(b1-4)GlcNAc
Summary of the method: as §1

Fuc(a1-2)Gal(b1-4)GlcNAc = biological target: Fuc(a1-2)Gal(b1-4)GlcNAc
Summary of the method: as §1

[2] = biological target: Fuc(a1-2)Gal(b1-4)GlcNAc(b1-2)Man(a1-3)[Fuc(a1-2)Gal(b1-4)GlcNAc(b1-2)Man(a1-6)]Man(b1-4)GlcNAc(b1-4)[Fuc(a1-6)]GlcNAc
Summary of the method: as §1

[3] = biological target: Fuc(a1-2)Gal(b1-4)[Fuc(a1-3)]GlcNAc
Summary of the method: as §1

[4] = biological target: Fuc(a1-2)Gal(b1-4)[Fuc(a1-3)]GlcNAc(b1-3)Gal(b1-4)[Fuc(a1-3)]GlcNAc(b1-3)Gal(b1-4)[Fuc(a1-3)]GlcNAc
Summary of the method: as §1

Fuc(a1-2)Gal6S(b1-4)Glc = biological target: Fuc(a1-2)Gal6S(b1-4)Glc
Summary of the method: as §1

[5] = biological target: Fuc(a1-2)[Gal(a1-3)]Gal(b1-3)GlcNAc(b1-2)Man(a1-3)[Fuc(a1-2)[Gal(a1-3)]Gal(b1-3)GlcNAc(b1-2)Man(a1-6)]Man(b1-4)GlcNAc(b1-4)GlcNAc
Summary of the method: as §1

[6] = biological target: Fuc(a1-2)[GalNAc(a1-3)]Gal
Summary of the method: as §1

[7] = biological target: Fuc(a1-2)[GalNAc(a1-3)]Gal(b1-3)GlcNAc(b1-3)GalNAc
Summary of the method: as §1

[8] = biological target: Fuc(a1-2)[GalNAc(a1-3)]Gal(b1-4)GlcNAc(b1-3)Gal(b1-4)GlcNAc(b1-3)Gal(b1-4)GlcNAc
Summary of the method: as §1

[9] = biological target: Fuc(a1-3)[Gal(b1-4)]GlcNAc(b1-4)Gal(b1-4)[Fuc(a1-3)]GlcNAc
Summary of the method: as §1

[10] = biological target: Fuc(a1-3)[Gal(b1-4)]GlcNAc(b1-6)GalNAc
Summary of the method: as §1

Gal(a1-4)Gal(b1-4)GlcNAc = biological target: Gal(a1-4)Gal(b1-4)GlcNAc
Summary of the method: as §1

Gal(b1-3)GlcNAc = biological target: Gal(b1-3)GlcNAc
Summary of the method: as §1

[11] = biological target: Gal(b1-3)GlcNAc(b1-3)GalNAc
Summary of the method: as §1

Gal(b1-4)Glc6S = biological target: Gal(b1-4)Glc6S
Summary of the method: as §1

[12] = biological target: Gal(b1-4)GlcNAc(b1-2)Man(a1-3)[Man(a1-6)]Man(b1-4)GlcNAc(b1-4)GlcNAc
Summary of the method: as §1

Gal(b1-6)Gal = biological target: Gal(b1-6)Gal
Summary of the method: as §1

[13] = biological target: Gal3S(b1-3)[Fuc(a1-4)]GlcNAc
Summary of the method: as §1

Gal3S6S(b1-4)GlcNAc = biological target: Gal3S6S(b1-4)GlcNAc
Summary of the method: as §1

Gal3S6S(b1-4)GlcNAc6S = biological target: Gal3S6S(b1-4)GlcNAc6S
Summary of the method: as §1

GalNAc(b1-3)GalNAc = biological target: GalNAc(b1-3)GalNAc
Summary of the method: as §1

[14] = biological target: Glc(a1-4)Glc(a1-4)Glc(a1-4)Glc
Summary of the method: as §1

Glc(b1-4)Glc = biological target: Glc(b1-4)Glc
Summary of the method: as §1

[15] = biological target: GlcNAc(b1-2)[GlcNAc(b1-4)]Man(a1-3)[GlcNAc(b1-2)Man(a1-6)]Man(b1-4)GlcNAc(b1-4)GlcNAc
Summary of the method: as §1

GlcNAc(b1-3)Gal(b1-4)Glc = biological target: GlcNAc(b1-3)Gal(b1-4)Glc
Summary of the method: as §1

GlcNAc(b1-3)GalNAc = biological target: GlcNAc(b1-3)GalNAc
Summary of the method: as §1

GlcNAc(b1-3)Man = biological target: GlcNAc(b1-3)Man
Summary of the method: as §1

[16] = biological target: GlcNAc(b1-3)[GlcNAc(b1-6)]GalNAc
Summary of the method: as §1

[17] = biological target: Man(a1-2)Man(a1-6)[Man(a1-3)]Man(a1-6)[Man(a1-2)Man(a1-2)Man(a1-3)]Man(b1-4)GlcNAc(b1-4)GlcNAc
Summary of the method: as §1

Neu5Ac(a2-3)Gal = biological target: Neu5Ac(a2-3)Gal
Summary of the method: as §1

[18] = biological target: Neu5Ac(a2-3)Gal(b1-4)[Fuc(a1-3)]GlcNAc(b1-3)Gal(b1-4)[Fuc(a1-3)]GlcNAc(b1-3)Gal(b1-4)[Fuc(a1-3)]GlcNAc
Summary of the method: as §1

[19] = biological target: Neu5Ac(a2-3)[GalNAc(b1-4)]Gal(b1-4)GlcNAc
Summary of the method: as §1

[20] = biological target: Neu5Ac(a2-6)Gal(b1-4)GlcNAc
Summary of the method: as §1

[21] = biological target: Neu5Ac(a2-6)Gal(b1-4)GlcNAc(b1-2)Man(a1-3)[Man(a1-6)]Man(b1-4)GlcNAc(b1-4)GlcNAc
Summary of the method: as §1

[22] = biological target: Neu5Ac(a2-6)Gal(b1-4)GlcNAc(b1-2)Man(a1-6)[GlcNAc(b1-2)Man(a1-3)]Man(b1-4)GlcNAc(b1-4)GlcNAc
Summary of the method: as §1

[23] = biological target: Neu5Ac(a2-8)Neu5Ac(a2-3)Gal(b1-3)GalNAc(b1-4)[Neu5Ac(a2-8)Neu5Ac(a2-3)]Gal(b1-4)Glc
Summary of the method: as §1

[24] = biological target: Neu5Ac9Ac(a2-3)Gal(b1-3)GlcNAc
Summary of the method: as §1

Neu5Gc(a2-3)Gal(b1-4)Glc = biological target: Neu5Gc(a2-3)Gal(b1-4)Glc
Summary of the method: as §1

B1: PpFlo3 (Pichia pastoris) (protein)
chain: MGSSHHHHHHSSGLVPRGSHMQESGNGTTSDTAYACDIGATPFDGFNATIYQYQASDDNSIQDPVFMSTGYLQRNQLHSTTGVTNPGFNIFTAGVATTTLYGIPNVNYQNMLLELKGYFRADASGNYGLSLRNIDDSAILFFGRETAFECCNENLIPLDEAPTDYSLFTIKEGEASTNPDSYTYTQYLEAGRYYPVRTFFANIRTRAVFNFTMTLPDGSELTDFQNYIFQFGALNQ
Q: B1 was tested. Which “glycan array binding signal (z-score)” value (Fuc(a1-2)Gal(b1-3)GalNAc) did it give?
A: The value was -0.256.

Q: What about the “glycan array binding signal (z-score)” value [1] of the same binder?
A: The value was -0.217.

Q: What about the “glycan array binding signal (z-score)” value (Fuc(a1-2)Gal(b1-4)GlcNAc) of the same binder?
A: Its value is -0.242.

Q: And the “glycan array binding signal (z-score)” value [2]?
A: Its value is -0.263.

Q: And the “glycan array binding signal (z-score)” value [3]?
A: Its value is 4.84.

Q: What about the “glycan array binding signal (z-score)” value [4] of the same binder?
A: The value was 4.32.

Q: And the “glycan array binding signal (z-score)” value (Fuc(a1-2)Gal6S(b1-4)Glc)?
A: The value was -0.279.

Q: And the “glycan array binding signal (z-score)” value [5]?
A: The value was -0.259.

Q: And the “glycan array binding signal (z-score)” value [6]?
A: The value was -0.298.

Q: What about the “glycan array binding signal (z-score)” value [7] of the same binder?
A: The value was -0.014.

Q: What about the “glycan array binding signal (z-score)” value [8] of the same binder?
A: The value was -0.303.

Q: And the “glycan array binding signal (z-score)” value [9]?
A: The value was 2.75.

Q: And the “glycan array binding signal (z-score)” value [10]?
A: The value was -0.238.

Q: What about the “glycan array binding signal (z-score)” value (Gal(a1-4)Gal(b1-4)GlcNAc) of the same binder?
A: Its value is -0.139.

Q: And the “glycan array binding signal (z-score)” value (Gal(b1-3)GlcNAc)?
A: The value was -0.201.

Q: And the “glycan array binding signal (z-score)” value [11]?
A: Its value is -0.296.

Q: And the “glycan array binding signal (z-score)” value (Gal(b1-4)Glc6S)?
A: The value was 4.38.

Q: What about the “glycan array binding signal (z-score)” value [12] of the same binder?
A: The value was -0.233.

Q: And the “glycan array binding signal (z-score)” value (Gal(b1-6)Gal)?
A: The value was -0.281.

Q: What about the “glycan array binding signal (z-score)” value [13] of the same binder?
A: The value was 5.08.

Q: What about the “glycan array binding signal (z-score)” value (Gal3S6S(b1-4)GlcNAc) of the same binder?
A: Its value is -0.27.

Q: And the “glycan array binding signal (z-score)” value (Gal3S6S(b1-4)GlcNAc6S)?
A: The value was -0.269.

Q: And the “glycan array binding signal (z-score)” value (GalNAc(b1-3)GalNAc)?
A: The value was 5.1.

Q: What about the “glycan array binding signal (z-score)” value [14] of the same binder?
A: Its value is -0.242.

Q: And the “glycan array binding signal (z-score)” value (Glc(b1-4)Glc)?
A: The value was -0.246.

Q: And the “glycan array binding signal (z-score)” value [15]?
A: Its value is 4.67.

Q: What about the “glycan array binding signal (z-score)” value (GlcNAc(b1-3)Gal(b1-4)Glc) of the same binder?
A: The value was -0.291.

Q: What about the “glycan array binding signal (z-score)” value (GlcNAc(b1-3)GalNAc) of the same binder?
A: The value was -0.266.

Q: And the “glycan array binding signal (z-score)” value (GlcNAc(b1-3)Man)?
A: The value was 6.76.

Q: And the “glycan array binding signal (z-score)” value [16]?
A: The value was 1.75.

Q: And the “glycan array binding signal (z-score)” value [17]?
A: Its value is -0.271.

Q: And the “glycan array binding signal (z-score)” value (Neu5Ac(a2-3)Gal)?
A: Its value is -0.283.

Q: And the “glycan array binding signal (z-score)” value [18]?
A: Its value is -0.266.

Q: What about the “glycan array binding signal (z-score)” value [19] of the same binder?
A: The value was -0.272.

Q: What about the “glycan array binding signal (z-score)” value [20] of the same binder?
A: The value was -0.282.

Q: And the “glycan array binding signal (z-score)” value [21]?
A: The value was -0.281.

Q: And the “glycan array binding signal (z-score)” value [22]?
A: Its value is 4.82.

Q: What about the “glycan array binding signal (z-score)” value [23] of the same binder?
A: Its value is -0.017.

Q: What about the “glycan array binding signal (z-score)” value [24] of the same binder?
A: The value was -0.267.

Q: What about the “glycan array binding signal (z-score)” value (Neu5Gc(a2-3)Gal(b1-4)Glc) of the same binder?
A: Its value is -0.276.
